# Inconclusive results are not listed. Where a call stands in place of a potency, no number is given. A number with no mark means an inactive call. The source made the active and inactive calls. Calls follow the shape of the dose curve; as a rule, active = well fitted curve in the direction sought with a large enough effect; inconclusive = small, poorly fitted or top-dose-only effect, or another doubt; inactive = no such curve, though single readings can be large; an effect the other way counts as inactive or inconclusive.
# System: NIH3T3
# Assay: qHTS assay to identify novel small-molecules to repurpose for Merkel cell carcinoma treatment (AID 1296009); also: nearly all actives have a fitted effect of over 60% in size
# Details: MCC and control cell lines, CellTiter-Glo viability, 72 h; at 44.8 µM (top of the series) unless noted
# Method in brief: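 Cells were treated for 72 hr at 37 degree celsius with compounds in 8- or 11-point dose response. Viability was read by CellTiter-Glo luminescence, normalized to no-cell (cytotoxicity) and DMSO controls.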
row,SMILES,outcome
1,CC(=O)N[C@H]1CCN(c2ccc(C3=NOC(CN[S+](=O)([O-])C(C)C)C3)cc2F)C1 (stereo partly specified),inactive
2,O=C(/C=C/c1ccc(O)cc1)OC[C@H]1O[C@@H](OC(=O)/C=C/c2ccccc2)[C@H](O)[C@@H](O)[C@@H]1O,inactive [at 17.4 µM]
3,CC(=O)O[C@H]1[C@H](C)[C@@H](O)[C@H]2[C@@H]1C=C(C(=O)O)[C@H]1C[C@@H]3[C@H]([C@H]21)[C@H]1C(=O)O[C@@H]2CC[C@@]3(C)O[C@]1(O)[C@@H]2C,inactive [at 17.4 µM]
4,N[C@H]1C[C@H]1c1ccc(-c2cccc(O)c2)cc1,inactive
5,COC(=O)c1ccc(O[C@@H]2O[C@H](CO)[C@@H](O)[C@H](O)[C@H]2O)c(OC)c1,inactive
6,CCn1nnnc1NCc1ccc(C(C)C)cc1,inactive
7,COc1c2c(c(C)c3c1C(=O)OC3)OC1(C)CC(O)C3(O)C(C)(C)OC(=O)CCC3(C)C1C2 (stereo unspecified),inactive [at 17.4 µM]
8,C=C1CCC[C@]2(C)C[C@]3(O)OC(=O)C(C)=C3C[C@@H]12,inactive
9,COc1cc(/C=C/C(=O)OC2CC(C)=C(C(=O)O)/C2=C/CO[C@@H]2O[C@H](CO)[C@@H](O)[C@H](O)[C@H]2O)ccc1O (stereo partly specified),inactive [at 17.4 µM]
10,C=C1CCC2(OC1)OC1CC3C4CC=C5CC(O)CC(O[C@@H]6OC[C@@H](O)[C@H](O)[C@H]6O)C5(C)C4CCC3(C)C1(O)C2C (stereo partly specified),inactive [at 17.4 µM]
11,CC(C)CC(=O)OC[C@H]1O[C@@](COC(=O)CC(C)C)(O[C@H]2O[C@H](CO)[C@@H](O)[C@H](O)[C@H]2O)[C@@H](OC(=O)CC(C)C)[C@@H]1OC(=O)CC(C)C,inactive [at 17.4 µM]
12,CC(C)C1=CC2=CCC3[C@](C)(CCC[C@@]3(C)C(=O)O)C2CC1=O (stereo partly specified),inactive
13,O=C1N(CC2CCCCN2)CCN1c1ccccc1 (stereo unspecified),inactive
14,CCOC(=O)[C@H](CCc1ccccc1)N[C@@H](C)C(=O)N1C2CCCCC2C[C@H]1C(=O)O (stereo partly specified),inactive
15,C[C@H]1[C@H](C)CC[C@]2(C(=O)O)CC[C@]3(C(=O)O)C(=CCC4[C@@]5(C)CC[C@H](O[C@@H]6O[C@H](C)[C@@H](O)[C@H](O)[C@H]6O)C(C)(C)C5CC[C@]43C)[C@H]12 (stereo partly specified),inactive [at 17.4 µM]
16,O=C1NCc2nc3ccccc3c(=O)n2C1Cc1c[nH]c2ccccc12 (stereo unspecified),inactive
17,O=C(O[C@H]1[C@@H]2C=CO[C@@H](O[C@@H]3O[C@H](CO)[C@@H](O)[C@H](O)[C@H]3O)[C@@H]2[C@@]2(CO)O[C@@H]12)c1ccc(O)cc1,inactive [at 17.4 µM]
18,C=C(C)[C@@H]1CC[C@](C)(O)[C@@H](OC(=O)c2ccccc2)C1,inactive
19,CCOc1nc2cccc(C(=O)OCc3oc(=O)oc3C)c2n1Cc1ccc(-c2ccccc2-c2noc(O)n2)cc1,inactive
20,C[C@@H](Nc1cc(NS(=O)(=O)N2CCC2)nc(SCc2cccc(F)c2F)n1)[C@@H](O)CO,inactive
21,Cc1cc(N2CCCCC2)nc2ccccc12,inactive
22,C=C(C)C(=O)O[C@H]1C[C@@](C)(OC(C)=O)[C@@]2(O)CC[C@@](C)(O)[C@H](OC(C)=O)[C@@]23OC(=O)C(COC)=C13,inactive [at 17.4 µM]
23,CC1=CC(=O)CC(C)(CO[C@@H]2O[C@H](CO)[C@@H](O)[C@H](O)[C@H]2O)C1(O)/C=C/C(C)=C/C(=O)O (stereo partly specified),inactive [at 17.4 µM]
24,C=C1C(OC(C)=O)C(=O)C2C(C)(C)C(OC(C)=O)CCC2(C)C1CC(OC(C)=O)/C(C)=C/COC(C)=O (stereo unspecified),inactive [at 17.4 µM]
25,O=S(=O)(Nc1ccc(C(O)(C(F)(F)F)C(F)(F)F)cc1)c1cccs1,inactive
26,CCC(=O)N[C@@H]1Cc2ccccc2[C@H](c2ccccc2)C1,inactive
27,CC(C)(C)NCC(O)COc1cccc2c1CCCC2=O (stereo unspecified),inactive
28,CC(=O)OC[C@]1(O)[C@H]2[C@H](OC(=O)CC(C)C)OC=C(CO[C@@H]3O[C@H](CO)[C@@H](O)[C@H](O)[C@H]3O)[C@H]2C[C@@H]1O,inactive [at 17.4 µM]
29,C[C@@H]1CC[C@]2(C(=O)O)CC[C@]3(C(=O)O)C(=CCC4[C@@]5(C)CC[C@H](O[C@@H]6O[C@@H](C)[C@H](O[C@@H]7O[C@H](CO)[C@@H](O)[C@H](O)[C@H]7O)[C@@H](O)[C@H]6O)C(C)(C)C5CC[C@]43C)C2[C@H]1C (stereo partly specified),inactive [at 17.4 µM]
30,CC1CCC2(O1)C(C)(C)CC(O[C@@H]1O[C@H](CO[C@@H]3OC[C@](O)(CO)[C@H]3O)[C@@H](O)[C@H](O)[C@H]1O)CC2(C)O (stereo partly specified),inactive [at 17.4 µM]

# System: C33A
# Assay: Primary qHTS to identify gynecologic anti-cancer compounds using libraries of approved drugs and bioactive compounds (AID 1345084); also: nearly all actives have a fitted effect of over 55% in size
# Details: Gynecologic cancer cell panel viability, ATPlite luminescence, 48 h; series mostly up to 57.5 µM
# Method in brief: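 Cells, 1,000 per well, were allowed to settle for 16 h at 37 C before compound addition. Five concentrations were tested for 48 h, and viability was read by ATPlite luminescence after 15 min at room temperature.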
SMILES,Potency,"activity change, negative = cytotoxicity"
C=CC(C)(CC/C=C(\C)CC/C=C(\C)CC(O)/C=C(\C)C(=O)O)O[C@@H]1O[C@H](CO)[C@@H](O)[C@H](O)[C@H]1O[C@@H]1O[C@H](CO)[C@@H](O)[C@H](O)[C@H]1O (stereo partly specified),inactive,
O=C(NCc1ccc(OC(F)(F)F)cc1)C1c2ccccc2C(=O)N1C1CCOCC1 (stereo unspecified),inactive,
COC(=O)[C@H](OC(C)=O)[C@H]1C(C)(C)C(=O)[C@H]2CC3=C4CC(=O)O[C@@H](c5ccoc5)[C@]4(C)CCC3[C@@]1(C)C2=O (stereo partly specified),inactive,
O=C(O[C@H]1[C@@H]2C[C@@H]3OC[C@@](O)([C@H]2[C@H](O[C@@H]2O[C@H](CO)[C@@H](O)[C@H](O)[C@H]2O)O3)[C@@H]1O)c1ccccc1,inactive,
N#CC1C(=O)Nc2scc(-c3ccc(-c4ccccc4O)cc3)c2C1=O (stereo unspecified),inactive,
CC1CCC(=O)CC(O)C(O)CC(=O)O1 (stereo unspecified),inactive,
Cc1ncc([N+](=O)[O-])n1CC(O)CN1CCOCC1 (stereo unspecified),inactive,
CC(C)(O)C1CC=C(C(=O)OCC2OC(Oc3c(O)cc(C(=O)O)cc3O)C(O)C(O)C2O)CC1 (stereo unspecified),inactive,
CC1=CC[C@]2(C(=O)O[C@@H]3O[C@H](CO[C@@H]4O[C@H](CO)[C@@H](O[C@@H]5O[C@@H](C)[C@H](O)[C@@H](O)[C@H]5O)[C@H](O)[C@H]4O)[C@@H](O)[C@H](O)[C@H]3O)CC[C@]3(C)C(CCC4[C@@]5(C)C[C@@H](O)[C@H](O)[C@@](C)(CO)C5CC[C@]43C)C2C1C (stereo partly specified),,6.24% [at 11.6 µM]
CC(=O)N[C@H]1CCN(c2ccc(C3=NOC(CN[S+](=O)([O-])C(C)C)C3)cc2F)C1 (stereo partly specified),inactive,
O=C(/C=C/c1ccc(O)cc1)OC[C@H]1O[C@@H](OC(=O)/C=C/c2ccccc2)[C@H](O)[C@@H](O)[C@@H]1O,inactive,
CC(=O)O[C@H]1[C@H](C)[C@@H](O)[C@H]2[C@@H]1C=C(C(=O)O)[C@H]1C[C@@H]3[C@H]([C@H]21)[C@H]1C(=O)O[C@@H]2CC[C@@]3(C)O[C@]1(O)[C@@H]2C,inactive,
N[C@H]1C[C@H]1c1ccc(-c2cccc(O)c2)cc1,inactive,
COC(=O)c1ccc(O[C@@H]2O[C@H](CO)[C@@H](O)[C@H](O)[C@H]2O)c(OC)c1,inactive,
CCn1nnnc1NCc1ccc(C(C)C)cc1,inactive,
COc1c2c(c(C)c3c1C(=O)OC3)OC1(C)CC(O)C3(O)C(C)(C)OC(=O)CCC3(C)C1C2 (stereo unspecified),inactive,
C=C1CCC[C@]2(C)C[C@]3(O)OC(=O)C(C)=C3C[C@@H]12,inactive,
COc1cc(/C=C/C(=O)OC2CC(C)=C(C(=O)O)/C2=C/CO[C@@H]2O[C@H](CO)[C@@H](O)[C@H](O)[C@H]2O)ccc1O (stereo partly specified),inactive,

SMILES,Potency,"activity change, negative = cytotoxicity"
C=C1CCC2(OC1)OC1CC3C4CC=C5CC(O)CC(O[C@@H]6OC[C@@H](O)[C@H](O)[C@H]6O)C5(C)C4CCC3(C)C1(O)C2C (stereo partly specified),inactive,
CC(C)CC(=O)OC[C@H]1O[C@@](COC(=O)CC(C)C)(O[C@H]2O[C@H](CO)[C@@H](O)[C@H](O)[C@H]2O)[C@@H](OC(=O)CC(C)C)[C@@H]1OC(=O)CC(C)C,inactive,
CC(C)C1=CC2=CCC3[C@](C)(CCC[C@@]3(C)C(=O)O)C2CC1=O (stereo partly specified),inactive,
O=C1N(CC2CCCCN2)CCN1c1ccccc1 (stereo unspecified),inactive,
CCOC(=O)[C@H](CCc1ccccc1)N[C@@H](C)C(=O)N1C2CCCCC2C[C@H]1C(=O)O (stereo partly specified),inactive,
C[C@H]1[C@H](C)CC[C@]2(C(=O)O)CC[C@]3(C(=O)O)C(=CCC4[C@@]5(C)CC[C@H](O[C@@H]6O[C@H](C)[C@@H](O)[C@H](O)[C@H]6O)C(C)(C)C5CC[C@]43C)[C@H]12 (stereo partly specified),inactive,
O=C1NCc2nc3ccccc3c(=O)n2C1Cc1c[nH]c2ccccc12 (stereo unspecified),inactive,
O=C(O[C@H]1[C@@H]2C=CO[C@@H](O[C@@H]3O[C@H](CO)[C@@H](O)[C@H](O)[C@H]3O)[C@@H]2[C@@]2(CO)O[C@@H]12)c1ccc(O)cc1,inactive,
C=C(C)[C@@H]1CC[C@](C)(O)[C@@H](OC(=O)c2ccccc2)C1,inactive,
CCOc1nc2cccc(C(=O)OCc3oc(=O)oc3C)c2n1Cc1ccc(-c2ccccc2-c2noc(O)n2)cc1,inactive,
C[C@@H](Nc1cc(NS(=O)(=O)N2CCC2)nc(SCc2cccc(F)c2F)n1)[C@@H](O)CO,inactive,
Cc1cc(N2CCCCC2)nc2ccccc12,inactive,
C=C(C)C(=O)O[C@H]1C[C@@](C)(OC(C)=O)[C@@]2(O)CC[C@@](C)(O)[C@H](OC(C)=O)[C@@]23OC(=O)C(COC)=C13,inactive,
CC1=CC(=O)CC(C)(CO[C@@H]2O[C@H](CO)[C@@H](O)[C@H](O)[C@H]2O)C1(O)/C=C/C(C)=C/C(=O)O (stereo partly specified),inactive,
C=C1C(OC(C)=O)C(=O)C2C(C)(C)C(OC(C)=O)CCC2(C)C1CC(OC(C)=O)/C(C)=C/COC(C)=O (stereo unspecified),inactive,
O=S(=O)(Nc1ccc(C(O)(C(F)(F)F)C(F)(F)F)cc1)c1cccs1,inactive,
CCC(=O)N[C@@H]1Cc2ccccc2[C@H](c2ccccc2)C1,inactive,
CC(C)(C)NCC(O)COc1cccc2c1CCCC2=O (stereo unspecified),inactive,

# Reference: PubChem BioAssay (NCATS)
